# Laboratory results as given in PubChem BioAssay (NCATS).
# Inconclusive results are not listed. The source made the active and inactive calls. The call rests on the fitted dose curve; in most records, active means well fitted cell-killing curve with a large enough effect; inconclusive means small, poorly fitted or top-dose-only effect, or effect the other way; inactive means no such curve, though single readings can be large or run the other way.
# Assay: Quantitative High-Throughput drug screen in 47 multiple myeloma cell lines against the NCATS MIPE library collection: EJM_DSMZ cell viability assay (AID 1918926)
# Conditions: EJM myeloma cell viability, CellTiter-Glo ATP, 48 h; series mostly up to 45.8 µM; viability, % of control: at the top concentration
# In short: (§1)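 Luminescent ATP measurement with CellTiter-Glo gives viability, scaled between DMSO-only wells (100%) and media-only wells (0%). Cells, 500 per well, faced library compounds for 48 hours at 37C.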
# Further: nearly all actives have a fitted effect of over 30% in size.
# Potency means the concentration at half of the fitted maximal effect.
SMILES,"viability, % of control",Potency
O=S(=O)(N=Cc1c(O)ccc2ccccc12)c1cccs1,95.1% (inactive),
NCCCC(N)(C(=O)O)C(F)F (stereo unspecified),107% (inactive),
Nc1nc2c(ncn2COCCO)c(=O)[nH]1,94.4% (inactive),
COc1cc(Oc2ccnc3cc(OC)c(OC)cc23)ccc1NC(=O)NC(C)c1nccs1 (stereo unspecified),102% (inactive),
OC[C@H](Cc1ccccc1)Nc1nc(Oc2ccc3c(c2)CCC3)nc2c1ncn2Cc1ccc(-c2ccccc2)cc1,96.9% (inactive),
CC(=O)Oc1ccccc1C(=O)O,,8.33 µM (active)
NC(=O)c1ccc(-c2nc(-c3ccc4c(c3)OCCO4)c(-c3ccccn3)[nH]2)cc1,101% (inactive),
CNC(=O)c1ccc(N2C(=S)N(c3ccc(C#N)c(C(F)(F)F)c3)C(=O)C2(C)C)cc1F,79.2% (inactive),

# Assay: Quantitative High-Throughput drug screen in 47 multiple myeloma cell lines against the NCATS MIPE library collection: AMO1_DSMZ cell viability assay (AID 1918927)
# Conditions: AMO1 myeloma cells viability, CellTiter-Glo ATP luminescence, 48 h; series mostly up to 45.8 µM; viability, % of DMSO: at the top concentration
# In short: as §1
SMILES,Potency,"viability, % of DMSO"
CCOc1ccn(-c2ccc(F)cc2)c(=O)c1C(=O)Nc1ccc(Oc2ccnc(N)c2Cl)c(F)c1,18.7 µM (active),
O=C1CCCC2=C1C(c1[nH]ncc1Cl)N=C(Nc1nc3ccccc3o1)N2 (stereo unspecified),,138% (inactive)
O=c1[nH]c(-c2ccc(C(F)(F)F)cc2)nc2c1CSCC2,,120% (inactive)
Cc1ccnc(NS(=O)(=O)c2ccc(NC(=O)Nc3ccc(S(=O)(=O)Nc4nccc(C)n4)cc3)cc2)n1,14.8 µM (active),
O=C(O)[C@@H](c1ccc(OCc2ccc3ccccc3n2)cc1)C1CCCC1,,113% (inactive)
CC[C@@H](C)[C@H](NC(=O)[C@H](CC1CCCCC1)NC(=O)c1ccno1)C(=O)N1CCC2(CCc3ccccc32)CC1,,87.1% (inactive)
NS(=O)(=O)c1cc2c(cc1Cl)NC=NS2(=O)=O,,119% (inactive)
COc1ccc(-c2oc3cc(OC)ccc3c2C(=O)c2ccc(C#N)cc2)cc1,7.43 µM (active),
